The entries come from a sample that favours hits as a whole.
IDE exosite inh = displaces the probe from the exo-site of human IDE | AID 1259349 | P14735 | hit rate 6.3% among 17,000 | z-score at 20 µM | purified IDE, FL-6b probe fluorescence polarization; active compounds read low;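 active = z-score of -3 or lower, meaning strong loss of probe binding signal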;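 note: His-tagged human IDE residues 42-1019 made in E. coli with 30 nM FL-6b probe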
* marks the source's active call; other numbers are inactive results; ! = a repeat was not active.

SMILES | IDE exosite inh
CCCC#Cc1ccc([C@@H]2[C@H](C#N)N(C(=O)C3CCCC3)[C@H]2CO)cc1 | 4.7
COCC(=O)Nc1ccc2c(c1)C(=O)N(C)C[C@@H](OC)[C@H](C)CN(C(=O)c1ccncc1)[C@H](C)CO2 | -0.7
O=C(NC1CCCC1)N[C@H]1C=C[C@H](CC(=O)N2CCOCC2)O[C@H]1CO | 0.42
COc1cccc(C#Cc2ccc([C@H]3[C@@H](CO)N4C(=O)CN(C(=O)Cc5ccccc5)C[C@H]34)cc2)c1 | -4.6*
O=C(C1CC1)N1CC(=O)N2[C@H](C1)[C@H](c1ccc(-c3cccnc3)cc1)[C@@H]2CO | 0.95
CC(=O)N1CC(=O)N2[C@H](C1)[C@H](c1ccc(-c3ccc(C#N)cc3)cc1)[C@@H]2CO | 4.5
COc1cccc(C(=O)Nc2ccc3c(c2)C(=O)N(C)[C@H]2CC[C@@H](CC(=O)N[C@@H](C)c4ccccc4)O[C@H]2CO3)c1 | -3.3*
C/C=C/c1ccccc1[C@H]1[C@@H](C#N)N(C(=O)CN2CCOCC2)[C@@H]1CO | 0.21
Cc1ccccc1-c1ccc([C@@H]2[C@H](CO)N3CCCCN(C(=O)Nc4ccc(F)cc4)C[C@@H]23)cc1 | -11*
OC[C@@H]1[C@@H](c2ccc(/C=C/c3ccccc3)cc2)[C@H]2CN(Cc3cccnc3)CCCCN12 | -5.2*
CCC(=O)N1CC(=O)N2[C@@H](CO)[C@@H](c3ccc(C#CC4CCCCC4)cc3)[C@@H]2C1 | 2
CO[C@H]1CN(C)C(=O)c2ccc(NC(=O)c3cccc(F)c3)cc2OC[C@@H](C)NC[C@@H]1C | 1.2
O=C(c1ccncc1)N1CCCCN2[C@H](CO)[C@H](c3ccc(-c4ccccc4)cc3)[C@@H]2C1 | 2.5
CCC(=O)N1CC[C@@H]2[C@H]1c1cc(C#Cc3ccccc3F)ccc1N[C@@H]2CO | 0.48
Cc1ccccc1-c1ccc([C@@H]2[C@@H](CO)N3CCCCN(S(C)(=O)=O)C[C@H]23)cc1 | 1.7
O=C(c1ccc(F)cc1)N1C[C@@H]2N[C@H](C1)C2c1ccc(-c2cncnc2)cc1 (stereo not given in full) | 3.3
Cc1ccc(S(=O)(=O)N[C@@H]2CC[C@H](CC(=O)NCc3ccncn3)O[C@@H]2CO)cc1 | -0.94
O=C(CCN1CCCCC1)N[C@H]1CC[C@H](CC(=O)N2CCC(Cc3ccccc3)CC2)O[C@@H]1CO | 1.3
Cc1ccccc1-c1ccc(C2[C@@H]3CN(C(=O)c4ccc(F)cc4)C[C@H]2N3)cc1 (stereo not given in full) | -10*!
CCC(=O)N1CC(=O)N2[C@@H](CO)[C@H](c3ccc(-c4ccccc4F)cc3)[C@@H]2C1 | 0.65
COc1ccccc1C#Cc1ccc([C@@H]2[C@H](C#N)N(C(=O)C3CCC3)[C@H]2CO)cc1 | -7.1*
COc1ccc(C#Cc2ccc([C@H]3[C@@H](CO)N4C(=O)CN(C(=O)C5CCOCC5)C[C@@H]34)cc2)cc1 | 4.3
Cc1ccccc1-c1ccc([C@@H]2[C@@H](CO)N3CCCCN(S(=O)(=O)c4cn(C)cn4)C[C@H]23)cc1 | -2.2
CN1C(=O)c2cc(NS(C)(=O)=O)ccc2OC[C@@H]2O[C@@H](CC(=O)NCc3ccccc3)CC[C@@H]21 | -1.1
Cc1ccc(-c2ccc([C@@H]3[C@H](CO)N4C(=O)CN(C(=O)c5ccncc5)C[C@@H]34)cc2)cc1 | 1.8
SMILES | IDE exosite inh
CCCNC(=O)N1[C@H](C#N)[C@@H](c2ccc(/C=C/c3ccccc3)cc2)[C@H]1CO | 0.86
O=C1CNC[C@H]2[C@@H](c3ccc(C#CC4CCCC4)cc3)[C@H](CO)N12 | 4.1
COCC(=O)Nc1ccc2c(c1)[C@H]1C[C@@H](CC(=O)N[C@H](C)c3ccccc3)O[C@@H](CO)[C@H]1O2 | 1.9
OC[C@H]1[C@H](c2ccc(-c3ccc(F)cc3)cc2)[C@@H]2CN(Cc3cccnc3)CCCCN12 | 0.019
COc1cccc(-c2ccc([C@@H]3[C@H]4CN(S(=O)(=O)c5cn(C)cn5)CCCCN4[C@H]3CO)cc2)c1 | -5.5*
O=C(C[C@@H]1CC[C@H]2[C@@H](COC[C@H](O)CN2C(=O)c2cnccn2)O1)N1CCN(c2ccccc2)CC1 | -0.59
O=C(CN1CCOCC1)N1CCCCN2[C@H](C1)[C@H](c1ccc(Br)cc1)[C@@H]2CO | -1.2
O=C(NCC[C@@H]1CC[C@@H](NC(=O)c2ccccc2F)[C@@H](CO)O1)c1cnccn1 | 1.2
COc1ccc(C#Cc2ccc([C@@H]3[C@@H](CO)N4C(=O)CN(C(=O)c5ccncc5)C[C@H]34)cc2)cc1 | 3.3
C[C@H]1CC=CC[C@@H](c2ccc3c(c2)OCO3)NC(=O)[C@H](C)N(C)C(=O)c2ccccc2O1 (mixture of isomers) | -0.39
O=C(C1CCOCC1)N1CC(=O)N2[C@H](C1)[C@@H](c1ccc(C#Cc3cccc(F)c3)cc1)[C@@H]2CO | -9.4*
NCC[C@H]1CC[C@@H](NS(=O)(=O)c2ccc(Cl)cc2)[C@H](CO)O1 | 0.82
COCC#Cc1ccc([C@@H]2[C@@H](CO)N3CCCCN(C(=O)NC4CCCC4)C[C@@H]23)cc1 | -1
CN1c2ccc(-c3cccc(C#N)c3)cc2[C@@H]2[C@@H](CCN2C(=O)CN2CCOCC2)[C@H]1CO | 1.5
O=C(CN1CCOCC1)N1CCCCN2[C@H](CO)[C@@H](c3ccc(-c4ccccc4)cc3)[C@H]2C1 | 3.6

Screening results deposited in PubChem BioAssay by Broad Institute.
